Test results as given in paper PMC7819943, “Rice protein-binding microarrays: a tool to detect cis-acting elements near promoter regions in rice”.
The full ranking holds about 39,000 sequences; the median of “fluorescence intensity (a.u.)” is about 4,300, and the highest 2% start at about 39,000. Many of the other results were omitted from the sample, so the highest values are more common in it than they were.

The sequences below were run against T1, OsSMF1 (Oryza sativa, UniProt Q6ZLB0 1-436) (assay: protein-binding microarray (RPBM); PBS, 2% BSA, 51.3 ng/ul salmon testes DNA, 50 uM zinc acetate, 200 nM TF, 25 C, 1 h; high values mean tight binding). Details: protein: recombinant; tags: N-terminal polyhistidine and DsRed monomer fusion (pET32a); chain copies: 2; label: CyDye5-dUTP incorporated in the synthesized complementary strand; 3' TTTTT single-stranded linker to array surface; dsDNA, one strand shown.
T1 sequence: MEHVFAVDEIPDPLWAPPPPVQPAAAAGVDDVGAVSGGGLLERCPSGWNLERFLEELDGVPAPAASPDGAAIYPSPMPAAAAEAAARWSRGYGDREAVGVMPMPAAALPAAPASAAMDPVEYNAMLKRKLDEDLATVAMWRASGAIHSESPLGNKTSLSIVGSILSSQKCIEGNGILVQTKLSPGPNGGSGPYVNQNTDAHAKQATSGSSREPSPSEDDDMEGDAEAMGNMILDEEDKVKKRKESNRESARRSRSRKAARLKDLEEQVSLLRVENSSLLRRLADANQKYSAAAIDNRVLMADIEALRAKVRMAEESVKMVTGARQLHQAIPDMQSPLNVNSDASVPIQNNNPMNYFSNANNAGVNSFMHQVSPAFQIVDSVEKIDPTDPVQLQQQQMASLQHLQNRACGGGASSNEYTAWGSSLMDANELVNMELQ
Method in brief: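 Transcription factors, each fused N-terminally to a polyhistidine tag and DsRed, were expressed in E. coli BL21-CodonPlus and purified on Ni–NTA. A custom Agilent array was made double-stranded by primer extension with Cy5-dUTP and blocked with 2% BSA. It was incubated with 200 nM protein in PBS, 2% BSA, salmon testes DNA and 50 µM zinc acetate at 25 °C for 1 h, then washed. The binding signal is per-feature fluorescence intensity (arbitrary units) read on an Axon 4000B scanner.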
With “GGAAAGGCGCCACGTAATAAATAGAAACAGACTCAGCACTCGGAGTCACCTAGTGCAG” the binding signal was 6760 fluorescence intensity (a.u.). In the case of “ACAAAATTTATTTCCAGGTGGCGTCTCCTCATTGGCCAGCCGGAGTCACCTAGTGCAG”, the binding signal is reported as 4370 fluorescence intensity (a.u.). For “AGAGCAAGGCGCCGGTGGTGCTCATCAAGCCGTCGGCGACCGGAGTCACCTAGTGCAG”, the binding signal was 63100 fluorescence intensity (a.u.). With “ATCTTGCCGAAGTTGTTGGTGACGAAGTCGAGGCTGCCGACGGAGTCACCTAGTGCAG” the binding signal was 3180 fluorescence intensity (a.u.). With “CCGTCACGGATGACACTTATCTGTGACGGGCTATAGTTGACGGAGTCACCTAGTGCAG” the binding signal was 4260 fluorescence intensity (a.u.). In the case of “GTCAGCGCCAACTTACTTGGCGCTGAGGTTGTGCACCTCACGGAGTCACCTAGTGCAG”, the binding signal is reported as 3160 fluorescence intensity (a.u.). In the case of “ATCCTTCATTATGTTAGAGTACCACATGGGAAGTCGAGACCGGAGTCACCTAGTGCAG”, the binding signal is reported as 3750 fluorescence intensity (a.u.). With “CAAATCAAATTACCACATAAGCACCACGTCAATGCCACGTCGGAGTCACCTAGTGCAG” the binding signal was 22200 fluorescence intensity (a.u.). With “TTGGTAGGTTCGACCTACTAGATTGTTGTTGATAATATAACGGAGTCACCTAGTGCAG” the binding signal was 51700 fluorescence intensity (a.u.). In the case of “TGTTTAATAATAAATTTAGTAACATCAATTTTACATGATTCGGAGTCACCTAGTGCAG”, the binding signal is reported as 46100 fluorescence intensity (a.u.). “CGCCATCGCCAACGCCAACGCCTCCGCGGACTCCATTGTCCGGAGTCACCTAGTGCAG” was tested, and the binding signal was 3650 fluorescence intensity (a.u.). For “TATTTCTTCACCTTTAGTCATGTCACCTCTCACTTCACACCGGAGTCACCTAGTGCAG”, the binding signal was 5120 fluorescence intensity (a.u.). For “ATATTGTCACGTGTCACATGTTAGTTTGTTCAGGAACGGACGGAGTCACCTAGTGCAG”, the binding signal was 5880 fluorescence intensity (a.u.). “ACAAATTATAAGTAACAAACTTTTGTGACGTATAGTAGCCCGGAGTCACCTAGTGCAG” was tested, and the binding signal was 4440 fluorescence intensity (a.u.). “TAGGGGAGCCTCGACACGACGCCGCTGGCGTGGCGCGTCCCGGAGTCACCTAGTGCAG” was tested, and the binding signal was 9370 fluorescence intensity (a.u.). In the case of “CGTCCGCAGCACGCCACGGTAGCGCGACACCCGGCCTTCCCGGAGTCACCTAGTGCAG”, the binding signal is reported as 4600 fluorescence intensity (a.u.). In the case of “TCCCACATTAAATTTACTCATTAGTTGTTAGGAATCGACACGGAGTCACCTAGTGCAG”, the binding signal is reported as 20600 fluorescence intensity (a.u.). “CACGTGGGACGAAAACTAGGTCAACATCGCCACGTCAGCGCGGAGTCACCTAGTGCAG” was tested, and the binding signal was 45900 fluorescence intensity (a.u.). For “CCATCTGCGGCGTACTTGCCACTTTTCTTCGATCGGCACCCGGAGTCACCTAGTGCAG”, the binding signal was 3550 fluorescence intensity (a.u.). With “TATTTTGGAAAATGAGTCACAGGGTTATTGTAGCTTTGAACGGAGTCACCTAGTGCAG” the binding signal was 9390 fluorescence intensity (a.u.). In the case of “TCACTGCGTGCATGTATGTACGTGGATTGTCCAATTACAACGGAGTCACCTAGTGCAG”, the binding signal is reported as 3300 fluorescence intensity (a.u.). In the case of “GAGAGGACGAAGGGAAAGAGAGAGATGGTGATGACGTGGCCGGAGTCACCTAGTGCAG”, the binding signal is reported as 31600 fluorescence intensity (a.u.). For “GACGGCGCGGTCGACCCGCCGTCTGCCACGTCAGCTTGCCCGGAGTCACCTAGTGCAG”, the binding signal was 27400 fluorescence intensity (a.u.). For “CTCCTGCCCACCAATCTTGCGGCGGAAAACAAGGCGTGATCGGAGTCACCTAGTGCAG”, the binding signal was 4000 fluorescence intensity (a.u.). In the case of “GAATTGCCACGTAGGCGCCACGTCATATGAAGACCGAGTCCGGAGTCACCTAGTGCAG”, the binding signal is reported as 45500 fluorescence intensity (a.u.). For “GGCCAGGCCACCCCAACACGCCAGCCTCCCGGGCCGTTGACGGAGTCACCTAGTGCAG”, the binding signal was 3250 fluorescence intensity (a.u.). With “CCGTTACATTGTTCCAATTTTAATTAAACTTCCAATTTTACGGAGTCACCTAGTGCAG” the binding signal was 30600 fluorescence intensity (a.u.). With “CATATCCTCAAGTAGAATTCAAATCCAGTCACATTGCCACCGGAGTCACCTAGTGCAG” the binding signal was 4130 fluorescence intensity (a.u.). In the case of “CGCGCGTCTCGACTCCGTCCCAATCGATCGATCGATCGCGCGGAGTCACCTAGTGCAG”, the binding signal is reported as 12800 fluorescence intensity (a.u.). For “CGTGCATCCGCTTGTGCTGCCACTTCGACAGCCCGCCCGGCGGAGTCACCTAGTGCAG”, the binding signal was 3570 fluorescence intensity (a.u.). In the case of “TGACCAAAATTTGAAACTTTCAATACAATTATGAAACTTTCGGAGTCACCTAGTGCAG”, the binding signal is reported as 6370 fluorescence intensity (a.u.). In the case of “TACTTTCGTTTGCAAATATGCGGAATGATGGGGCTGTTTCCGGAGTCACCTAGTGCAG”, the binding signal is reported as 3700 fluorescence intensity (a.u.). With “GGGCACTCGAACCATCTAGTGCAGACGTGGTAACTGGCGCCGGAGTCACCTAGTGCAG” the binding signal was 5510 fluorescence intensity (a.u.). For “GCTGGTAAAGCGGTGCGCCGGTGCCGCCACGTCCTCGCACCGGAGTCACCTAGTGCAG”, the binding signal was 15100 fluorescence intensity (a.u.). For “AACTCTCCAGTCTCCACCCACCTCACTCCACAGTCCACACCGGAGTCACCTAGTGCAG”, the binding signal was 3150 fluorescence intensity (a.u.). In the case of “CATTATCTAAGTTTCTTTACGTCATTATCTTCGTTTAATTCGGAGTCACCTAGTGCAG”, the binding signal is reported as 3230 fluorescence intensity (a.u.). “GTTTAATGGGTTGATGTGGCATGCTTACATATAGGTTTTACGGAGTCACCTAGTGCAG” was tested, and the binding signal was 5830 fluorescence intensity (a.u.). In the case of “TTAGTTCACCCATCTTGCCAATGCTGTCATCGCCACAGCTCGGAGTCACCTAGTGCAG”, the binding signal is reported as 3310 fluorescence intensity (a.u.). In the case of “AAACGCCAACGCCATACTCCACCTGACCTCACACTCGCACCGGAGTCACCTAGTGCAG”, the binding signal is reported as 3290 fluorescence intensity (a.u.). “GATTGTTGGTAGCTAGGTAGCTGTGGCCAAGAAAGTGAGACGGAGTCACCTAGTGCAG” was tested, and the binding signal was 3810 fluorescence intensity (a.u.). “AGAGCCGAGGCCCGAATTCCTCCGGTCCTCCTCGTGACCCCGGAGTCACCTAGTGCAG” was tested, and the binding signal was 15400 fluorescence intensity (a.u.). For “TTAGCAAGTGCCTATGTGAGGATATAGCAATATTTCAATGCGGAGTCACCTAGTGCAG”, the binding signal was 42200 fluorescence intensity (a.u.). In the case of “AGCTTACTATGATACCGATGAACACGTTATGACAACAAACCGGAGTCACCTAGTGCAG”, the binding signal is reported as 3880 fluorescence intensity (a.u.). In the case of “ACGTTTACTCCCAGTACACACAAGACACTACTAGCTTAGACGGAGTCACCTAGTGCAG”, the binding signal is reported as 3420 fluorescence intensity (a.u.). For “AGCACCACGGTCAATGCCACGTATGTGCCACGTCATCCAACGGAGTCACCTAGTGCAG”, the binding signal was 46600 fluorescence intensity (a.u.). With “TTCCCGGTCTCTTATTATCCATATCATAAGTAAATTAGTTCGGAGTCACCTAGTGCAG” the binding signal was 7670 fluorescence intensity (a.u.). For “TTCTCCTCGGCCTCCATGTGCACGTCCATGTGGCGCATGGCGGAGTCACCTAGTGCAG”, the binding signal was 4220 fluorescence intensity (a.u.). For “TTTTAAGGGGCAAATCTTACCAACTTTTACTAGCGTGTCACGGAGTCACCTAGTGCAG”, the binding signal was 3680 fluorescence intensity (a.u.). “GGAAGGCGACGCGTTACTGTGCACGATGCGGACCTCGAAACGGAGTCACCTAGTGCAG” was tested, and the binding signal was 60400 fluorescence intensity (a.u.). “TGTTTTCTAATATTTACAATCAGATCCCTTGAGTGAGTCACGGAGTCACCTAGTGCAG” was tested, and the binding signal was 4150 fluorescence intensity (a.u.). With “CCACCACGTACAGTGCTTTCCTAGGCAGAAGCCCACTATCCGGAGTCACCTAGTGCAG” the binding signal was 3490 fluorescence intensity (a.u.). In the case of “CAATCTGTCATCTCTTTACCAGTCTCATTGACATGTGGGCCGGAGTCACCTAGTGCAG”, the binding signal is reported as 3270 fluorescence intensity (a.u.). “AGTCTCAGATCTACTTGCGGCGGCGAAGGCTCGGGAGGGGCGGAGTCACCTAGTGCAG” was tested, and the binding signal was 3530 fluorescence intensity (a.u.). In the case of “TTTATGATAACTTTGAGTCATATCATTTTGGTAAGTCCTACGGAGTCACCTAGTGCAG”, the binding signal is reported as 3140 fluorescence intensity (a.u.).
